ChEMBL document CHEMBL4888484, “Replenishing the malaria drug discovery pipeline: Screening and hit evaluation of the MMV Hit Generation Library 1 (HGL1) against asexual blood stage Plasmodium falciparum ,using a nano luciferase reporter read-out” (2022)
In all, about 4,800 compounds went through this assay and about 420 (8.8%) showed an effect of 50% or more. The sample as a whole holds a higher share of strong results than the screen did.

test system: Plasmodium falciparum; experiment: Confirmatory screen in NF54 nanoGlo assay, in single point, at 2uM, 72h; format: functional, Erythrocyte; conditions: timepoint 72 hour

Compound	% Inhibition
COc1ccc(C)c2sc(N(CCCn3ccnc3)C(=O)Cc3ccc(F)cc3)nc12	79%
COCCN1C(=O)C[C@H](Nc2ccc3c(c2)CCC3)C1=O	1%
Cc1nn(C)cc1[C@@H]1CC(=O)Nc2c1cnn2C(C)(C)C	-14%
Cc1ccc(S(=O)(=O)N2CCN(C(=O)N3CCOCC3)[C@@H]2C)cc1	-8%
CCOc1ccc(-c2cc(NC(=O)c3cc(-c4cccnc4)nc4ccccc34)on2)cc1OCC	94%
CCO[C@H]1C[C@H](NC(=O)Nc2ccc(F)c(C3CC3)c2)C1	2%
CC[C@@]1(C)CCCN(C(=O)Cc2c(C)noc2Cl)C1	84%
O=S1(=O)CCN(C2CCN(Cc3c(F)cccc3F)CC2)CC1	4%
N#Cc1ccc(S(=O)(=O)N2C3CCC2CC(O)C3)o1 (configuration not stated)	-11%
CCN1c2cc(C(=O)NCc3ccncc3)ccc2C(=O)N2CCCC[C@H]21	-2%
O=C(Nc1ccc(OC2CCC2)c(F)c1)N1CC[C@H](O)C1	-2%
CCCC1(c2ccncc2)CC(C)OC1=O (configuration not stated)	-1%
Cc1onc(N)c1S(=O)(=O)Nc1ccncc1	-7%
C[C@@H](CCc1ccccc1)NC(=O)c1cnn2c3c(cnc12)CCCC3	-8%
COc1ccc2c(c1)CCN2S(=O)(=O)c1ccc2c(c1)OCCO2	-4%
COc1ccc(CCNC(=O)CCCC(=O)NCc2ccccc2)cc1OC	-14%
O=C(NC1CC1)c1nc(C(=O)N2CCN(c3ccccn3)CC2)cs1	-1%
COc1ccc(CC(=O)NCCn2c(C(F)(F)F)nc3ccccc32)cc1	42%
COc1cccc(CNCc2ccc3c(c2)OCO3)c1OCc1ccc(Cl)cc1Cl	-3%
CCn1c(C)cc(C(=O)O[C@@H](C)C(=O)Nc2ncccn2)c1C	-4%
CC(=O)N1CCCN(S(=O)(=O)Cc2ccccc2Cl)CCNC(=O)[C@@H]2CCC[C@@H]21	0%
O=C(Nc1cccc2cccnc12)c1ccccn1	80%
O=S(=O)(c1ccc(Cl)cc1)N1CCN(C2CCCC2)CC1	2%
COc1ccc(CC(=O)Nc2cc(C)n(-c3cccc(Cl)c3)n2)cc1	81%

Compound	% Inhibition
CC(C)(C)c1nc(Cn2c3c(sc2=O)CCCC3)no1	1%
NC(=O)c1cccc(NC(=O)CC2=CCCCC2)n1	-11%
CCN(C(C)=O)c1ccc(Cl)cc1F	-13%
O=C(NCCc1nnc[nH]1)C1(Cc2ccccc2)CC2CCC1C2 (configuration not stated)	-9%
O=S(=O)(Nc1ccc(F)cc1OCC1CC1)c1cn[nH]c1	-12%
Cc1ccc(OCC(=O)Nc2ccc(N3CCn4c(nc5ccccc54)C3)cc2Cl)cc1	-17%
Cc1ccc(Cl)c2ccc(NC(=O)CCNC(N)=O)nc12	0%
COc1ccc(CNCCC2C(C)CN(C)C(C)C2Cc2ccccc2)cc1 (configuration not stated)	59%
Cc1n(CC(=O)c2ccccc2)c2ccccc2[n+]1CC(=O)c1ccccc1	68%
COC(=O)c1ccccc1NC(=O)NCCn1nnc2cc(S(=O)(=O)N(C)C)ccc21	55%
O=C(CCC1CCCC1)N1CCC(N2CCCCCC2)CC1	6%
Cc1ccc(CNC(=O)c2nc(-c3ccncc3)cs2)o1	7%
Cc1ccccc1-c1nc2cc(NS(=O)(=O)c3ccccc3)ccc2o1	2%
Cc1ccc(N2CCCC2)c(C(=O)N2CCN(Cc3c(C)nc4cc(C)ccn34)CC2)c1	3%
CN1c2cc(C(=O)N3CCc4ccccc4C3)ccc2C(=O)N2CCCC[C@H]21	-6%
COc1ccccc1OCc1nn2c([C@H]3CCCN(S(C)(=O)=O)C3)nnc2s1	-3%
O=C(c1cnc2ccc(F)cc2c1N1CCC(Cc2ccccc2)CC1)N1CCCC1	2%
Cc1ccc(N2C[C@@H](c3nnc(NC(=O)Cc4ccc(Cl)cc4)o3)CC2=O)cc1	-13%
Cc1nc(Cc2nc(O)cs2)sc1C	-20%
Cc1cc(CS(=O)(=O)NCCOc2ccc(Cl)cc2)on1	2%
O=c1[nH]c2cc3c(cc2c(=O)n1CCc1nc(-c2ccccc2Br)no1)OCO3	-4%
OC(CC(Nc1ccc(Cl)cc1)c1ccccc1)c1ccccc1 (configuration not stated)	-8%
O=C(NOCc1ccc(F)cc1)NC1CCCCC1	-5%
COc1ccc(F)cc1S(=O)(=O)N1CCc2noc(N)c2C1	68%

Compound	% Inhibition
CN(CC#N)C(=O)c1ccc(Br)cc1Br	-12%
COc1ccc([C@@H]2C=C(c3ccc(Cl)cc3)N=C3NC(NC(=O)c4ccccc4OC)=NN32)cc1	97%
CC[n+]1ccc(-c2ncc(-c3ccc(C(C)(C)C)cc3)o2)cc1	63%
CC(C)(C)C(=O)Nc1cc(Br)c(O)c(Br)c1	3%
COc1cc(C)c2[nH]c3c(c(=O)c2c1)CN(CC(=O)Nc1ccc(C)c(F)c1)CC3	0%
Cc1nn(C)c(Cl)c1CNCc1ccc(N2CCCCC2)nc1	-10%
CC(C)(C)OC(=O)N1C2CCC1CC(CC(=O)NC1CCCC1)C2 (configuration not stated)	8%
Cc1cc(=O)[nH]c(-n2nc(C3CC3)cc2NC(=O)C(C)(C)Oc2ccc(Cl)cc2)n1	85%
CCC(C)(CC)[C@@](O)(C#CC[N+]1(Cc2ccccc2Cl)CCCCC1)c1ccccc1	4%
COc1ccc(CCNc2nc(-c3ccc(OC)cc3F)c3c(N)n(-c4ccc(Cl)cc4)nc3n2)cc1	59%
COCCN(CC1CN(Cc2ccsc2)CC1c1cccc(F)c1)C(=O)C(C)C (configuration not stated)	2%
CC(=O)N[C@H]1[C@H](c2ccccc2)N(CCCc2ccccc2)CC[C@@]1(C)O	1%
CN1CCCN(c2ccnc3ccsc23)CC1	2%
COc1ccc(-c2nnc(COc3ccc(-c4ccccc4)cc3)s2)cc1	-7%
CCOc1cc2c(cc1OC)[C@@H](N)CC2=O	1%
CCOc1c(CNC(C)(C)C)cccc1OC	-9%
Cc1nnc(-c2ccc3ccn(CC(=O)Nc4ccc(F)c(Cl)c4)c3c2)o1	78%
CCN(C(=O)Cn1cc(-c2ccccc2)c2ncn(CC)c(=O)c21)c1ccccc1	75%
COc1ccc(-c2cn(-c3ccc(OC)cc3)c(N)c2C#N)cc1	-7%
O=C(CNC(=O)OCc1ccccc1)Nc1ccc(F)cc1	-12%
O=C(Nc1nn(Cc2ccccc2)cc1Cl)c1cc(-c2ccc(OC(F)F)cc2)[nH]n1	4%
COc1ccc(Cl)cc1S(=O)(=O)c1cnc(N2CCOCC2)nc1N	-2%
Cc1nn(-c2ccccn2)c(O)c1C(c1ccccc1)c1c(C)nn(-c2ccccn2)c1O	90%
Cc1ccc(S(=O)(=O)N2CC[C@H](CC(=O)NCc3ccccc3)C2)c(C)c1	-17%
